Reference: PubChem BioAssay AID1159580 (chemical genetic matrix, 2015)
The whole screen tested about 5,500 compounds, of which about 2,000 (36%) were called active. Inconclusive results (about 18%) are left out. Rule as the data show it: active = normalized growth mostly below about 0.91 (no sharp cut-off); inconclusive = no clear call, values can overlap the other calls; inactive = mostly above about 0.92. This is one part of the list.

Test: chemical genetic growth profiling, strain panel (AID 1159580);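 also: tested at 20 µM; growth read once vehicle control cultures reached saturation at 30 °C; 1 = growth at the plate median or of vehicle wells; lower values mean less growth of the strain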
Details: S. cerevisiae deletion strains, growth OD

Measured: normalized growth

O=C1CCc2ccc(OCCCCN3CCN(c4cccc(Cl)c4Cl)CC3)cc2N1
inactive: locus YHR030C, strain SLT2, active compounds read low 1.03 | locus YHR079C, strain IRE1, active compounds read low 0.961 | locus YJL095W, strain BCK1, active compounds read low 0.955 | locus YJR066W, strain TOR1, active compounds read low 0.927 | locus YLR113W, strain HOG1, active compounds read low 0.959 | locus YNL183C, strain NPR1, active compounds read low 0.894 | locus YOR231W, strain MKK1, active compounds read low 0.97 | locus YPL256C, strain CLN2, active compounds read low 0.975
